The entries come from a sample that favours hits as a whole.
Sa growth inh: S. aureus growth inhibition at 42 and 30 °C, primary screen, LtaS inhibitor project, RN4220, two temperatures | OD600, 20 h, 42 °C; active compounds read low | relative growth, % (test concentration not listed) | actives 0.53% (n = 170,000) | AID 720641, 2013;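 active = relative growth at most 50% at the other temperature and 20+ points below 30 °C, or under 10% at both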
S aureus helic: inhibitors of S. aureus replicative helicase, primary screen, biochemical, fluorescence unwinding readout. purified S. aureus helicase, fluorescence unwinding assay. replicative DNA helicase (DnaC/DnaB), Staphylococcus aureus. AID 485395, 2010. actives 0.05% (n = 120,000). inhibition, % (concentration not given with the values); in the data active = inhibition above about 25%, passing the limit was not always enough
Of the large screens only hits and unclear results are named; the others gave an inactive call; ! = a repeat was not active.

CCC(C)NC(=O)c1c(C)nn(CC(C)C)c1Cl (stereo not given)	none
CCn1cc(C(=O)O)c(=O)c2cc(F)c(N3CCN(C(=O)c4ccc(F)cc4)CC3)cc21	none
O=C(O)c1nn(CC2CCCCC2)c(=O)c2ccccc12	none
N#Cc1ccc(C(=O)N2CC=C(c3ccccc3)CC2)cc1	none (no result: Sa growth inh)
O=C1S/C(=C\c2ccc(Cl)cc2)C(=O)N1Cc1ccccc1	none
Cc1ccc(Cn2cc(CCC(=O)NC3CCCCC3)c3ccccc32)cc1	none (no result: S aureus helic)
COC(=O)c1sc(N2CCCC2)c(C#N)c1-c1cccs1	none (no result: S aureus helic)
CC(=O)NCCCc1nc2ccccc2[nH]1	none (no result: Sa growth inh)
C=CCSc1nnc(Cn2nnc3ccccc32)n1-c1ccc(Cl)cc1	none (no result: S aureus helic)
COc1ccc(C2CC(=O)c3c(C)nc(N4CCN(C=O)CC4)nc3C2)c(OC)c1 (stereo not given)	none (no result: S aureus helic)
O=C(O)c1ccc(O)c(SCN2CCCCC2)c1	Sa growth inh 4.1
C=CCSc1nnc2n1CCCN2	none (no result: S aureus helic)
CSc1cccc2cccnc12	none
FC(F)(F)c1cccc(N=C=S)c1	Sa growth inh -1.3
N#C/C(=C/c1ccccc1)c1cccc(C#N)c1	none
N#Cc1ccccc1NC(=O)COC(=O)Cc1cccc2ccccc12	none
COc1cc(C(=O)N=C2C(C)=CC(=O)C=C2C)cc(OC)c1OC	Sa growth inh -0.6
CC(C)OC(=O)c1ccc2[nH]c3c(c2c1)CCCC3	Sa growth inh 34
Cc1cc(-c2csc(-c3ccc(O)cc3)n2)c(C)n1C1CC1	none
O=C1c2ccccc2C(=O)c2c1oc1c3c(ccc21)OCN(Cc1ccccc1)C3	none
O=C(NCc1cccnc1)c1cn(C2CC2)c2cc(N3CCN(C(=O)c4cccc(Cl)c4)CC3)c(F)cc2c1=O	Sa growth inh 4.6
Cc1ccc(N=C2NC(=O)/C(=C\c3ccc4c(c3)n(C)c(=O)n4C)S2)cc1	none
S=c1[nH]c2c(Cl)cc(Cl)cc2o1	Sa growth inh 3.3
O=C(c1cc2ccc3cccnc3c2[nH]1)N1CCN(Cc2ccccc2)CC1	none
CC(C)(Oc1ccc(Cl)cc1)C(=O)Nc1nccs1	none
CCN(c1ccccc1)S(=O)(=O)c1nnc(NC(=O)c2ccccc2OC)s1	none (no result: S aureus helic)
CCN1CCN(C(=O)NC(C(=O)N[C@@H]2C(=O)N3[C@@H]2SC(C)(C)[C@@H]3C(=O)O)c2ccccc2)C(=O)C1=O (stereo not given in full)	Sa growth inh -0.3 (no result: S aureus helic)
Cc1coc2c1c(C)cc1oc(=O)c(CC(=O)NCc3ccc(Cl)cc3)c(C)c12	none (no result: S aureus helic)
NC1=CC(=O)c2ccccc2C1=O	Sa growth inh 0.6
CCOC(=O)c1cn2c3c(c(F)c(F)cc3c1=O)OCC2C (stereo not given)	none
CCN1CCN(c2cc(C)c3cc(NC(=O)C4CCCCC4)ccc3n2)CC1	none
O=C(Nc1ccccc1)Nc1c[nH]c2ccccc12	none
CC1(C)S[C@@H]2C(N3C(=O)[C@@H](c4ccccc4)NC3(C)C)C(=O)N2[C@H]1C(=O)O (stereo not given in full)	Sa growth inh -0.3 (no result: S aureus helic)
CCOC(=O)c1cc(-c2cccs2)on1	none (no result: S aureus helic)
Oc1c(I)cc(Cl)c2cccnc12	Sa growth inh 1.3!
c1ccc(CCn2c(Cc3cccs3)nc3ccccc32)cc1	none
COc1ccc(OC)c(NC(=O)c2nc(S(=O)(=O)Cc3ccc(F)cc3)ncc2Cl)c1	Sa growth inh -1.1 (no result: S aureus helic)
CCOC(=O)c1nnc(-c2ccc3c(c2)OCO3)o1	none
O=C(c1c(Cl)nc2sccn12)N1CCOCC1	none
O=Cc1c(O)c2ccccc2c2ccccc12	Sa growth inh 9.1
CO[C@H]1/C=C/O[C@@]2(C)Oc3c(C)c(O)c4c(O)c(c(C=NN5CCN(C)CC5)c(O)c4c3C2=O)NC(=O)/C(C)=C\C=C\C(C)[C@H](O)[C@@H](C)[C@@H](O)[C@@H](C)[C@@H](OC(C)=O)[C@@H]1C (stereo not given in full)	Sa growth inh 1.3 (no result: S aureus helic)
Clc1ccc(-c2nc(NCc3ccco3)c3ccccc3n2)c(Cl)c1	none
Cc1nn(C)c(C)c1Sc1ccc(Br)cc1	none
O=C1OCCN1/N=C/c1ccc([N+](=O)[O-])o1	Sa growth inh -0.9 (no result: S aureus helic)
Cc1cc(Nc2cc(F)ccc2C)nc(-n2nc(C)cc2C)n1	Sa growth inh 3.1 (no result: S aureus helic)
COc1ccc(-c2nnc(NC(=O)c3ccc(S(=O)(=O)N4CCCc5ccccc54)cc3)o2)cc1	none
C=CCc1ccccc1OCC(O)Cn1cnc2ccccc21 (stereo not given)	none (no result: Sa growth inh)
COc1ccc(-c2nc(CC(=O)NCC(c3ccco3)N(C)C)cs2)cc1 (stereo not given)	none
Cc1ccc(CS(=O)(=O)Cc2ccc(C(=O)NC3CCCC3)o2)cc1	none (no result: S aureus helic)
COc1ccc(/C=C(\C#N)c2ccc(C)cc2)cc1	Sa growth inh 43.5 (no result: S aureus helic)
O=C1NCCN1C(=O)NC1CCCCC1	none
CCCn1c(CCCNC(=O)C(C)(C)C)nc2ccccc21	none (no result: Sa growth inh)
O=S(=O)(Nc1ccc(Cl)cc1OC(F)(F)F)C(F)(F)F	Sa growth inh 9.5

Screening results as filed in PubChem BioAssay.
